# “And” between values parts separate entries of the source, which are not always exact repeats. Equal entries are not always repeated. This is part of a sample that, as a whole, favours compounds with a hit. Of some 83,000 tested, about 20% had one in any assay.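 A percent growth of 40 corresponds to 60% growth inhibition; 0 means no net growth; -100 means all cells died. Active threshold: below 10.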 Values without a mark were called inactive. The source made the active and inactive calls.
# System: SNB-19 CNS
# Experiment: NCI-60 one-dose screen, 48 h (100 = growth as untreated, 0 = no growth, -100 = all killed)
# Settings: 10 µM unless noted
row,Structure (SMILES),growth
1,S=c1nc(CS)[nH]c2ccccc12,92.5%
2,Cc1oc2c(Cc3ccc(NC(=O)c4ccc(Cl)cc4)cc3)ncnc2c1C(=O)NO,105%
3,COc1ccc2c(c1)CCNC21C(=O)Nc2c(Br)cc(Br)cc21 (centres undefined),91.5%
4,COC(=O)c1nc(-c2ccccc2)oc1S(=O)(=O)N(C)CCO,92.3%
5,[2H]C([2H])([2H])Oc1cccc(/C=C/C(=O)/C=C(/C=C/c2cccc(OC([2H])([2H])[2H])c2OC([2H])([2H])[2H])OB(F)F)c1OC([2H])([2H])[2H],89.1%
6,N#Cc1ccccc1OCC(=O)Nc1nc2c(s1)COc1ccccc1-2,102%
7,COc1cc(/C=C2/C=C(c3ccc(C(C)(C)C)cc3)N(CCc3ccc(S(N)(=O)=O)cc3)C2=O)cc(OC)c1OC,69%
8,Nc1n[nH]c2cccc(C#Cc3cccc(NC(=O)c4ccc(N5CCOCC5)c(C(F)(F)F)c4)c3)c12,26.1%
9,Cc1nn(-c2nc(-c3cc4ccccc4oc3=O)cs2)c(C)c1N=Nc1ccccc1,101%
10,Cc1nnc(NS(=O)(=O)c2ccc(N=Nc3ccc(N)nc3N)cc2)s1,100% and 112%
11,COc1ccc(-c2csc(NC(=O)CN3CCN(CCO)CC3)n2)cc1NS(=O)(=O)c1cccc2c(N(C)C)cccc12,74.3%
12,C=C(c1ccc(C(=O)O)cc1)c1cc2c(cc1C)C(C)(C)CCC2(C)C,75.2% and 79.6%
13,O=[N+]([O-])c1cc(C(F)(F)F)ccc1Sc1ccc(C(F)(F)F)cc1[N+](=O)[O-],91.5%
14,COc1ccc2c(O)c(/C=C3\N=Nc4nc(C)ccc43)oc2c1CC1CCNCC1,57.5%
15,Cc1ccc(Nc2nc(-c3cc(O)c(C)c(C)c3O)cs2)cc1,110%
16,COc1cc(N=Nc2ccc(O)c3ncccc23)c2ncccc2c1,47.6%
17,CCCCCCCC/C=C\CCCCCCCCOc1ccccc1CC(=O)NCC[N+]1(C)CCOCC1,32.8%
18,Nc1ccc(S(=O)(=O)c2ccc(N)cc2)cc1,100% and 104%
19,C[C@]12CCc3c(ccc4cc(O)ccc34)[C@@H]1C[C@H](O)[C@@H]2O,95%
20,COc1ccc(C(c2cc(OC)c(OC)c(OC)c2)n2ccnc2)cc1O (centres undefined),30.5%
21,CN(C)CCCn1c2c(c3ccc(N4CCNCC4)cc3c1=O)C(=O)c1ccccc1-2,-13.9% (active)
22,Clc1ccc(Nc2nc(Nc3ccc(Cl)cc3)nc(Nc3ccc(-c4cc(-c5cccc(Cl)c5)on4)cc3)n2)cc1,101%
23,N#Cc1ccccc1-c1ccc(Cn2c(-c3cscn3)nc3c(Cl)cccc32)cc1,88.5%
24,O=C(NNc1ccccc1)c1ccccc1,95% and 99.3%
25,CCOc1ccc(N2C(N)=NC(N)=NC2(C)C)cc1,40.3% and 98.2%
26,O=C1c2cc3c(cc2-c2c1c1ccc(Cl)cc1c(=O)n2CCCn1ccnc1)OCO3,17.3%

# System: U251 CNS
# Experiment: as above
# Settings: 10 µM unless noted
row,Structure (SMILES),growth
1,Cc1ccc(C(=O)Nc2ccc(CN3CCN(C)CC3)c(C(F)(F)F)c2)cc1C#Cc1cnc(N)cc1C#N,-73.6% (active)
2,COc1cc(/C=C(/c2ccccc2)[N+](=O)[O-])c(OC)c2c1OCO2,-92.9% (active)
3,C[C@@H]1CC[C@@H]2[C@@H]1[C@H](OC(=O)/C=C/c1ccccc1)[C@]1(c3ccccc3)C[C@@H](NC(=O)CO)[C@@]2(C)O1,88.9%
4,Nc1ccc(-c2nc3ccc4[nH]ncc4c3c3c2CCCC3)cc1F,26.8%
5,C=C1CCC2C3(C)COC(c4ccc(NC(C)=O)cc4)OC3CCC2(C)C1C/C=C1/C(=O)OCC1O (centres undefined),54.7%
6,Cc1c(C(C)(C)O)cn2ncnc(Oc3ccc(NC(=O)Nc4ccc(Cl)c(C(F)(F)F)c4)cc3)c12,31.8%
7,Cc1ccccc1SSc1ccccc1C,87.6%
8,O=C(CC1(O)C(=O)Nc2ccc(Br)cc21)c1ccc(Cl)cc1 (centres undefined),94.6%
9,O/N=C(/c1ccccc1)c1ccc2c3c(cccc13)CC2,90.1% and 89.3%
10,Cc1ccc(/C=C2\COc3ccc(O)c(O)c3C2=O)cc1,-3.38% (active)
11,CC1(Cc2ccccc2)CC2=C(C(=O)O1)C(c1ccccc1)NC(=O)N2 (centres undefined),104%
12,[Cu+].[NH-][C@H]1C[N-]C(=O)[C@H]([C@H]2CCN=C(N)N2)[N-]C(=O)/C(=C\NC(N)=O)[N-]C(=O)[C@H](CNC(=O)C[C@@H](N)CCCN)[N-]C(=O)[C@H](CO)[N-]C1=O,101%
13,S=c1nc(CS)[nH]c2ccccc12,96.7%
14,Cc1oc2c(Cc3ccc(NC(=O)c4ccc(Cl)cc4)cc3)ncnc2c1C(=O)NO,104%
15,COc1ccc2c(c1)CCNC21C(=O)Nc2c(Br)cc(Br)cc21 (centres undefined),96.7%
16,COC(=O)c1nc(-c2ccccc2)oc1S(=O)(=O)N(C)CCO,82.7%
17,[2H]C([2H])([2H])Oc1cccc(/C=C/C(=O)/C=C(/C=C/c2cccc(OC([2H])([2H])[2H])c2OC([2H])([2H])[2H])OB(F)F)c1OC([2H])([2H])[2H],58.8%
18,N#Cc1ccccc1OCC(=O)Nc1nc2c(s1)COc1ccccc1-2,98.8%
19,COc1cc(/C=C2/C=C(c3ccc(C(C)(C)C)cc3)N(CCc3ccc(S(N)(=O)=O)cc3)C2=O)cc(OC)c1OC,41.7%

row,Structure (SMILES),growth
1,Nc1n[nH]c2cccc(C#Cc3cccc(NC(=O)c4ccc(N5CCOCC5)c(C(F)(F)F)c4)c3)c12,16.6%
2,Cc1nn(-c2nc(-c3cc4ccccc4oc3=O)cs2)c(C)c1N=Nc1ccccc1,88.8%
3,Cc1nnc(NS(=O)(=O)c2ccc(N=Nc3ccc(N)nc3N)cc2)s1,105% and 106%
4,COc1ccc(-c2csc(NC(=O)CN3CCN(CCO)CC3)n2)cc1NS(=O)(=O)c1cccc2c(N(C)C)cccc12,29.5%
5,C=C(c1ccc(C(=O)O)cc1)c1cc2c(cc1C)C(C)(C)CCC2(C)C,84.1% and 62.8%
6,O=[N+]([O-])c1cc(C(F)(F)F)ccc1Sc1ccc(C(F)(F)F)cc1[N+](=O)[O-],83.9%
7,COc1ccc2c(O)c(/C=C3\N=Nc4nc(C)ccc43)oc2c1CC1CCNCC1,21.4%
8,Cc1ccc(Nc2nc(-c3cc(O)c(C)c(C)c3O)cs2)cc1,97.2%
9,COc1cc(N=Nc2ccc(O)c3ncccc23)c2ncccc2c1,16.5%
10,CCCCCCCC/C=C\CCCCCCCCOc1ccccc1CC(=O)NCC[N+]1(C)CCOCC1,12.3%
11,Nc1ccc(S(=O)(=O)c2ccc(N)cc2)cc1,94.6% and 106%
12,C[C@]12CCc3c(ccc4cc(O)ccc34)[C@@H]1C[C@H](O)[C@@H]2O,101%
13,COc1ccc(C(c2cc(OC)c(OC)c(OC)c2)n2ccnc2)cc1O (centres undefined),15.5%
14,CN(C)CCCn1c2c(c3ccc(N4CCNCC4)cc3c1=O)C(=O)c1ccccc1-2,-54.1% (active)
15,Clc1ccc(Nc2nc(Nc3ccc(Cl)cc3)nc(Nc3ccc(-c4cc(-c5cccc(Cl)c5)on4)cc3)n2)cc1,79%
16,N#Cc1ccccc1-c1ccc(Cn2c(-c3cscn3)nc3c(Cl)cccc32)cc1,79.1%
17,O=C(NNc1ccccc1)c1ccccc1,90.8%
18,CCOc1ccc(N2C(N)=NC(N)=NC2(C)C)cc1,20% and 68.6%
19,O=C1c2cc3c(cc2-c2c1c1ccc(Cl)cc1c(=O)n2CCCn1ccnc1)OCO3,-33.1% (active)

# From PubChem BioAssay (NCI)
